Compound activity: PubChem BioAssay, several laboratories
SENP8 block-1: blocks the human protease SENP8 | Q96LD8 | purified SENP8, Z-RLRGG-aminoluciferin cleavage, luminescence | inhibition, % at 10 µM | 330,000 compounds, 1.2% hits; in the data active = inhibition above about 50%
Target sequence (Q96LD8 whole entry, looked up): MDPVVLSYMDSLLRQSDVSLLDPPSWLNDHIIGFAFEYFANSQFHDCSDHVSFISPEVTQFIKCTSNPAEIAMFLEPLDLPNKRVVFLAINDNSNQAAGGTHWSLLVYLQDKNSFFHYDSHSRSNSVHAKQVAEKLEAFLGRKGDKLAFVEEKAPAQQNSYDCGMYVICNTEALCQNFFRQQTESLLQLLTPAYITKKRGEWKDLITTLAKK
HSP90 refold inh: inhibitors of HSP90 luciferase refolding in rabbit reticulocyte lysate; 290,000 compounds, 0.91% hits; inhibition, % at 5.6 µM; luciferase refolding luminescence, 3 h;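 active = inhibition above the screen-wide mean plus 3 SD, computed separately per campaign, cut at about 16% in these data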;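 note: 0% = DMSO wells and 100% = 60 µM geldanamycin wells; inhibitors lower the luminescence because luciferase stays unfolded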
SENP6 inh: blocks the human protease SENP6 | inhibition, % at 10 µM | Recombinant SENP6 catalytic domain, aminoluciferin luminescence | AID 2599 | 330,000 compounds, 1.8% hits;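 active = inhibition above about 50% at the single tested dose, limit read from the data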;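 note: plate controls were DMSO wells with enzyme for no effect and DMSO wells lacking enzyme for full effect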
SENP7 inh: blocks the human protease SENP7; Q9BQF6; recombinant SENP7, Z-RLRGG-aminoluciferin luminescence, 40 min; inhibition, % at 5 µM; 330,000 compounds, 1.5% hits; AID 434973;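 active = inhibition above about 50% at the single test dose, limit read from the data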;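 note: plate controls were DMSO with enzyme for no effect and no enzyme buffer wells for full effect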
Target sequence (Q9BQF6 706-1050 limits assumed): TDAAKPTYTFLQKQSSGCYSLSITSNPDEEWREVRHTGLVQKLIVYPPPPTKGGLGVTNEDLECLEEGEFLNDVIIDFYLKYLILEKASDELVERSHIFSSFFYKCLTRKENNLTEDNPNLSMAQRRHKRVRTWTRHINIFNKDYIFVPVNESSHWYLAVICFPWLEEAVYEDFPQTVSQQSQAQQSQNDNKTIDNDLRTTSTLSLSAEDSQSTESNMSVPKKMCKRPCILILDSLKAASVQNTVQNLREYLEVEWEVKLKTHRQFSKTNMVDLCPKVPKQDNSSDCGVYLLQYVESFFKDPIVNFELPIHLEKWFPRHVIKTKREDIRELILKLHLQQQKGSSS
SENP8 block-2: inhibitors of human SENP8 protease; Q96LD8; recombinant SENP8, Nedd8 substrate fluorescence; inhibition, % at 20 µM; 360,000 compounds, 0.64% hits; in the data active = inhibition mostly above about 40%, no sharp cut-off; inactive = mostly below about 27%
Starred values were filed as active, the others as inactive; / = no result given. Hits are enriched below; roughly 2.8% of the tested compounds scored in any of these assays.

SMILES	SENP8 block-1	HSP90 refold inh	SENP6 inh	SENP7 inh	SENP8 block-2
CCn1cc(C(=O)NCC2CCCO2)c2cc(OC)c(OC)cc2c1=O (stereo unspecified)	4	-1	-6	7	-4
CC(=O)N1C(=O)/C(=C2\SC(=S)N(c3c(C)n(C)n(-c4ccccc4)c3=O)C2=O)c2ccccc21	/	1	/	/	81*
COc1ccc(-n2ncc3c(N(C)C4CCCCC4)ncnc32)cc1	43	79*	48	47	-166
COC(=O)c1cccc(NC(=O)c2ccc(OC)c(Cl)c2)c1	6	-2	-13	8	12
O=C(CSc1nnc(SCc2ccccc2)s1)N/N=C/c1ccc(C(=O)O)cc1	51*	0	20	24	14
COc1ccc(-c2ccnc(-c3ccc(O)cc3)n2)cc1	-2	-2	8	5	4
O=C1NCCCC2c3cc(O)c4ccccc4c3OC12N1CCCCC1 (stereo unspecified)	63*	1	71*	36	/
CCc1ccc2c(c1)C(=O)c1ccccc1C2=O	79*	2	78*	83*	20
OC(CN(c1ccccc1)c1ccccc1)Cn1cnc2ccccc21 (stereo unspecified)	-5	-1	-15	-1	13
CCCCN1C(=O)/C(=C/C=C2/CC(C)(C)CN2C)SC1=S	-1	-5	6	5	46*
Cc1cccc(C)c1OC(=O)Cc1ccccc1[N+](=O)[O-]	1	-4	-6	-2	11
Cc1ccccc1/C=C1\Oc2ccccc2C1=O	63*	/	78*	51*	-27
Clc1c(CSc2nc3ccccc3o2)nc2ccccn12	19	8	52*	37	4
O=C(O)CCCC(=O)Nc1ccc(N=Nc2ccccc2)cc1	8	0	16	6	16
CC(C)(C)c1ccc(C(=O)Nc2sc3c(c2C(=O)O)CCC3)cc1	-5	2	-10	-10	-238
CS/C(N)=N/N=C/c1ccc2c(c1)OCO2	20	0	25	50*	7
Cc1[nH]n(-c2ccc([N+](=O)[O-])cc2)c(=O)c1C=NCCN1CCN(C(=O)c2ccc(F)cc2)CC1	67*	13	91*	90*	14
O=C(Cn1cc(SCc2cccc(Cl)c2)c2ccccc21)N1CCOCC1	47	-5	-15	55*	12
O=C(Nc1ccc(N2CCOCC2)cc1N1CCOCC1)c1ccc([N+](=O)[O-])cc1Cl	4	2	-5	3	16
O=C(N/N=C/c1ccc(Br)cc1)c1ccc(Br)o1	65*	-5	86*	77*	19
CN1CCN(Cn2cc(/C=C/C(=O)c3ccccc3)c3ccccc32)CC1	10	0	59*	23	-288
O=C(Nc1cccc(Cl)c1)c1cc(N=Nc2ccc([N+](=O)[O-])cc2Cl)ccc1O	14	-2	-1	7	43*
C/C(=N\Nc1cccc2cccnc12)c1ccccn1	89*	7	72*	92*	-25
c1ccc(C2=Nc3ccccc3SC2c2nc3ccccc3[nH]2)cc1 (stereo unspecified)	27	3	52*	54*	/
O=[N+]([O-])c1ccc2c(c1Nc1ccccc1)=NC1(CCCCC1)N=2	-4	0	12	7	45*
SMILES	SENP8 block-1	HSP90 refold inh	SENP6 inh	SENP7 inh	SENP8 block-2
CCN(CC)c1ccc(NC(=O)Nc2ccc(C(C)=O)cc2)cc1	-3	0	30	-2	10
COc1ccc(C(=O)NCCn2cc(SCC(=O)NCc3ccco3)c3ccccc32)cc1	-4	59*	-16	-12	6
Cc1ccc(NC(=O)CN(C)S(=O)(=O)c2cccs2)cc1C	-1	6	-16	-4	6
CCOc1ccccc1CNCCNC(=O)c1nonc1N	-1	16*	-16	-1	11
O=C(C=Cc1ccc2c(c1)OCO2)c1ccccc1	/	/	/	/	-57
O=C(CC1Nc2ccccc2NC1=O)Nc1cc(Cl)cc(Cl)c1 (stereo unspecified)	-6	7	-9	-1	-301
COc1ccc(N/C=C\C(=O)c2ccc3ccccc3c2)cc1	-12	9	-11	0	-20
COc1ccc(NS(=O)(=O)c2cc(NC(=O)[C@@H](NC(N)=O)C(C)C)ccc2C)cc1	-5	2	11	-9	12
COc1ccccc1OP(=O)(O)Oc1ccccc1OC	-9	0	-16	-2	1
C=CCN1C(=O)/C(=C\C=C2\N(C)c3ccccc3C2(C)C)SC1=S	-4	0	12	8	56*
CCN1CCN(c2nc(C)nc3c2sc(=S)n3C)CC1	-4	0	2	7	14
O=C(Nc1ccc(S(=O)(=O)N2CCCCC2)cc1)c1ccc(CN2CCc3ccccc3C2)cc1	1	3	3	-6	53*
CCc1cc2c(=O)c(-c3nc(C)cs3)coc2cc1O	38	0	66*	77*	-16
O=Cc1cc(N=Nc2cccc(C(=O)O)c2)ccc1O	97*	14	95*	98*	23
C#Cc1cccc(NC(=O)c2ccc(Cl)cc2Cl)c1	62*	1	73*	74*	11
CCOc1cc(C2CC(=O)N3CN(C4CCCCC4)CSC3=C2C#N)ccc1O (stereo unspecified)	-1	1	14	25	66*
COc1n[nH]c(C(=O)Nc2nc3ccccc3s2)c1[N+](=O)[O-]	91*	-4	96*	92*	16
Cc1ccc(NC2=C/C(=N/S(=O)(=O)c3cccs3)c3ccccc3C2=O)cc1C	/	2	/	/	61*
CCOC(=O)C1=C(C)N(CCCC(=O)O)C(=O)NC1c1cccs1 (stereo unspecified)	-2	/	-4	-7	15
CN1CCN(c2ccccc2NC(=O)c2cccc(OCc3ccccc3)c2)CC1	-2	3	-13	-11	7
COc1ccc(/C=C2/C(=O)N(c3nc4ccccc4s3)N=C2CSc2ccc(Cl)cc2)cc1	2	2	1	4	40*
COc1ccc(C(=O)/C=C/Nc2ccc([N+](=O)[O-])cc2C)c(OC)c1	-22	-4	-2	-7	-48
CCOC(=O)c1c(C)c(C(=O)Nc2ccc3c(c2)OCO3)c(C)n1C	-4	-2	-9	4	-2
C[C@H](CO)N1C[C@H](C)[C@@H](CN(C)C)Oc2c(NC(=O)CCCCCC(=O)Nc3ccccc3N)cccc2C1=O	2	/	-7	1	13
O=C1c2c(O)ccc(O)c2C(=O)c2c(NCCNCCO)ccc(NCCNCCO)c21	17	/	13	15	51*
SMILES	SENP8 block-1	HSP90 refold inh	SENP6 inh	SENP7 inh	SENP8 block-2
O=C1CSC(=S)N1/N=C/c1ccc(O)c(O)c1O	8	-2	-2	8	53*
Cc1occc1C(=O)N/N=C/c1ccc2c(c1)OCO2	96*	14	100*	99*	3
CCCCNC(=O)Nc1nc2ccccc2s1	-7	2	11	2	0
c1cnc2ccc(C(c3nnnn3C3CCCC3)N3CCN(c4nc5ccccc5s4)CC3)cc2c1 (stereo unspecified)	3	2	-15	3	14
Clc1ccc(CON/C=N/c2ncnc3sccc23)cc1	6	17*	6	-2	18
CN(C)CCCNC(=O)C(=O)Nc1cc2c3c(c1)CC(=O)N3CCC2	7	-2	15	4	6
